Tests used:
[1] = target: T1, Inhibitor of nuclear factor kappa-B kinase subunit epsilon (Homo sapiens) (UniProt Q14164); settings: at 1 µM;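 note: reported values are averaged percent inhibition figures against human IKKε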
T1 sequence (whole entry): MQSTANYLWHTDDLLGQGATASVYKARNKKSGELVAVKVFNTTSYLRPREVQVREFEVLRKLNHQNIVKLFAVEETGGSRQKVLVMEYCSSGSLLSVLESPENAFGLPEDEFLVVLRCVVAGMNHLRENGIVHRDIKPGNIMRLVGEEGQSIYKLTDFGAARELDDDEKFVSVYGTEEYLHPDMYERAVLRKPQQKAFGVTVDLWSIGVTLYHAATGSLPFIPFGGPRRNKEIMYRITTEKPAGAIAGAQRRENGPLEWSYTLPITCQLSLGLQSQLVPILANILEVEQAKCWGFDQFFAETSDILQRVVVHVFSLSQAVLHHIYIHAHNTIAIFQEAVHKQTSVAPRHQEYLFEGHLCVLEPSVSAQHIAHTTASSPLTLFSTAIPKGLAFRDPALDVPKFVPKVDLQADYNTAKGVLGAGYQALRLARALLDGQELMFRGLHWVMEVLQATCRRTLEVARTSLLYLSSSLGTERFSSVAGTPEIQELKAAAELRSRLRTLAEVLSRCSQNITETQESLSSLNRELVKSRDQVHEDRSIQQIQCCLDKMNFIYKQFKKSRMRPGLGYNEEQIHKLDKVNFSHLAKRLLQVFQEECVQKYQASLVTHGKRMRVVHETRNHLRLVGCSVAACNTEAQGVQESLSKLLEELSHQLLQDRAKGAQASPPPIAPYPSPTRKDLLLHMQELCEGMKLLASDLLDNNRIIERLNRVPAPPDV

[2] = target: T2, Serine/threonine-protein kinase Nek1 (Homo sapiens) (UniProt Q96PY6); settings: at 0.1 µM
T2 sequence (whole entry): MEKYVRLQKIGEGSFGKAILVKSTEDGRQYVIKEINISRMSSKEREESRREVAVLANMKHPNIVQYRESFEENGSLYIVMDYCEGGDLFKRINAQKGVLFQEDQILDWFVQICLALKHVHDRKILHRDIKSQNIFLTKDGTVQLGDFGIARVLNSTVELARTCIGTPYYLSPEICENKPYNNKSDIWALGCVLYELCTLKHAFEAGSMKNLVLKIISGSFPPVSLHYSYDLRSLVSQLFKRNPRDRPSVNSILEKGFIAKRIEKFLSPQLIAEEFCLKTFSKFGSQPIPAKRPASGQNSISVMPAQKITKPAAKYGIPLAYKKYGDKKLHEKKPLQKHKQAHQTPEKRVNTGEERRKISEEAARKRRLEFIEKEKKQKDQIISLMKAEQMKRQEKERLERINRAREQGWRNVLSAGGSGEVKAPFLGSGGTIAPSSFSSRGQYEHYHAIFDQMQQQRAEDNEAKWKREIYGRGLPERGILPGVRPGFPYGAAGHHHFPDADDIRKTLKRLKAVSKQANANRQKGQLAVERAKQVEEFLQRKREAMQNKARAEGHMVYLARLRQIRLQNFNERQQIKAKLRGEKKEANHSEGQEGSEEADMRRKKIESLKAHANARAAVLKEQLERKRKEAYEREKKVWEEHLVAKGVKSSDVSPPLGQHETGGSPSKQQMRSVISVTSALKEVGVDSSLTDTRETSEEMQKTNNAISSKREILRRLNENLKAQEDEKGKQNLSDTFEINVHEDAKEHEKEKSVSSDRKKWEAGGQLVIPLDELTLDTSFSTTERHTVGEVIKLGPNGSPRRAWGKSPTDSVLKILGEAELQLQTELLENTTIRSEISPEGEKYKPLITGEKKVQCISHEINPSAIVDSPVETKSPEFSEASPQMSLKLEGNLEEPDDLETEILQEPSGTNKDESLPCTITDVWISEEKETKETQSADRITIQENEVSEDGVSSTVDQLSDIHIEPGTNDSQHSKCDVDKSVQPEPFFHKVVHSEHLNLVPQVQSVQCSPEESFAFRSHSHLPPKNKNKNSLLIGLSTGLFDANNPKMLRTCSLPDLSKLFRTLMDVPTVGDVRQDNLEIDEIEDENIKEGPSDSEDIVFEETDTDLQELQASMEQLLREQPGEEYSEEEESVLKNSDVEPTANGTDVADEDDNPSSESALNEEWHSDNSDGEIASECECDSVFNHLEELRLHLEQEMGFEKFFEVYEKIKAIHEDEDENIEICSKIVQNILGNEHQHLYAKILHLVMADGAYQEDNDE

[3] = target: T2, Serine/threonine-protein kinase Nek1 (Homo sapiens); settings: at 1 µM
[4] = target: T3, Serine/threonine-protein kinase Nek2 (Homo sapiens) (UniProt P51955); settings: at 0.1 µM
T3 sequence (whole entry): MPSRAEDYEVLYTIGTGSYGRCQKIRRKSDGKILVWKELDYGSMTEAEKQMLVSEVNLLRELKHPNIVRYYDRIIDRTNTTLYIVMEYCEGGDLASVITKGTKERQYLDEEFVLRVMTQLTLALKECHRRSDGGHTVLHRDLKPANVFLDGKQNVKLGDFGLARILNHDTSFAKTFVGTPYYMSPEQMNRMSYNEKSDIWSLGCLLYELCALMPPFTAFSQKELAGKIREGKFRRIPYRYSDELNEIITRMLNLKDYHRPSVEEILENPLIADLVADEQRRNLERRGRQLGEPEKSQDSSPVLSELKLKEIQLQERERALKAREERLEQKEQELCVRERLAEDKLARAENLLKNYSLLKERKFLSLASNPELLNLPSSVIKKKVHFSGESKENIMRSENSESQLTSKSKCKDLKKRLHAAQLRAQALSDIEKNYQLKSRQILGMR

[5] = target: T3, Serine/threonine-protein kinase Nek2 (Homo sapiens); settings: at 1 µM
[6] = target: Serine/threonine-protein kinase Nek6 (Homo sapiens) (UniProt Q9HC98); settings: at 0.1 µM
[7] = target: Serine/threonine-protein kinase Nek6 (Homo sapiens) (UniProt Q9HC98); settings: at 1 µM
[8] = target: Serine/threonine-protein kinase Nek7 (Homo sapiens) (UniProt Q8TDX7); settings: at 0.1 µM
[9] = target: Serine/threonine-protein kinase Nek7 (Homo sapiens) (UniProt Q8TDX7); settings: at 1 µM
[10] = target: T4, Serine/threonine-protein kinase Nek9 (Homo sapiens) (UniProt Q8TD19); settings: at 0.1 µM
T4 sequence (whole entry): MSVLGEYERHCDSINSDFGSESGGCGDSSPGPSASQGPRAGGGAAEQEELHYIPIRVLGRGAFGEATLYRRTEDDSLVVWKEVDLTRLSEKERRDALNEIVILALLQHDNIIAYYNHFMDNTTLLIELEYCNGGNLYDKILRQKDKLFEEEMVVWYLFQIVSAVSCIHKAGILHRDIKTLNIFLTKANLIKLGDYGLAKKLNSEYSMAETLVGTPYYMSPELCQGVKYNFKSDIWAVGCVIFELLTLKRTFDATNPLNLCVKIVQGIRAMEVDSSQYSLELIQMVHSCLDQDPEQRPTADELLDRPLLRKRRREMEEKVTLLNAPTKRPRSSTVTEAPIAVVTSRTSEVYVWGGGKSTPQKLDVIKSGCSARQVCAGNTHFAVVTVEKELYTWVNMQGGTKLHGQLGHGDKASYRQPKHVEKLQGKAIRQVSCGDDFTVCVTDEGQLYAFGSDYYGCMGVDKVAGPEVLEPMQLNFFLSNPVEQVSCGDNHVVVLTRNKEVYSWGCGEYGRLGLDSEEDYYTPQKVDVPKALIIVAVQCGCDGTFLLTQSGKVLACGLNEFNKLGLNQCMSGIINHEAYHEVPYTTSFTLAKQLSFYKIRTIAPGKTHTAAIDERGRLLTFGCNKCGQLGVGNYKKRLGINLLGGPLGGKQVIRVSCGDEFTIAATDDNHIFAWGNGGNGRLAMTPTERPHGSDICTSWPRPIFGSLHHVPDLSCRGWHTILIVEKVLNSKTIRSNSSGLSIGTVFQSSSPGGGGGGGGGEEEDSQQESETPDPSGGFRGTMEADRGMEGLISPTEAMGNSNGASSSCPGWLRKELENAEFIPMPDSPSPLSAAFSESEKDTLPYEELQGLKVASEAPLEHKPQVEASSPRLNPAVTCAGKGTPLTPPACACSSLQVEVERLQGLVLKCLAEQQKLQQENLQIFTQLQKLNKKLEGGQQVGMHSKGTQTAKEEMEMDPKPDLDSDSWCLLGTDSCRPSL

[11] = target: T4, Serine/threonine-protein kinase Nek9 (Homo sapiens); settings: at 1 µM
[12] = target: Serine/threonine-protein kinase PLK1 (Homo sapiens) (UniProt P53350); settings: at 0.1 µM
[13] = target: Serine/threonine-protein kinase PLK1 (Homo sapiens) (UniProt P53350); settings: at 1 µM
[14] = target: T5, Dual specificity protein kinase TTK (Homo sapiens) (UniProt P33981); settings: at 0.1 µM
T5 sequence (whole entry): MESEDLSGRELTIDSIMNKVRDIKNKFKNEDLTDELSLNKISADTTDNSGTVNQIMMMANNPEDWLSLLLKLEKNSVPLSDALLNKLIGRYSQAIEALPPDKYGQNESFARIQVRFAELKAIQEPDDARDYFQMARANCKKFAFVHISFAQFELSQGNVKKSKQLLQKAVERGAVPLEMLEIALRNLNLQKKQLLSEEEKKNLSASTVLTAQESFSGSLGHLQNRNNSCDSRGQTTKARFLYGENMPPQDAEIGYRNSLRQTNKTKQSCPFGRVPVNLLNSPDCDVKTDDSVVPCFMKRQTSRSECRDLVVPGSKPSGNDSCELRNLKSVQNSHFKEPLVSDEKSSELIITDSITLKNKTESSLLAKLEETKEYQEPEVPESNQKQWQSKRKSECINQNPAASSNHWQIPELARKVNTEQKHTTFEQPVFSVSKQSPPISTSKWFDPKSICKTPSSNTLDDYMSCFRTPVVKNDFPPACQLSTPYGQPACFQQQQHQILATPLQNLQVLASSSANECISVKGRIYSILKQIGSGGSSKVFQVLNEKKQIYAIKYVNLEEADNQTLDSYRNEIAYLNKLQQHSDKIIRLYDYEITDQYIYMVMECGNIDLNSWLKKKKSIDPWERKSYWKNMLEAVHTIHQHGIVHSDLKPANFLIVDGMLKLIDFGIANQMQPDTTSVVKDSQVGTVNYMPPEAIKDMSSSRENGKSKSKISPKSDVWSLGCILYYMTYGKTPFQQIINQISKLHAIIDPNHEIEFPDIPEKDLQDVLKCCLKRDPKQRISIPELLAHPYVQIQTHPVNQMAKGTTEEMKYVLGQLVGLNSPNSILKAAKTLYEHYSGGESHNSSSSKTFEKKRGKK

[15] = test system: T6, Receptor-type tyrosine-protein kinase FLT3 (Homo sapiens), P36888 [D835Y]; settings: at 1 µM
T6 sequence (whole entry): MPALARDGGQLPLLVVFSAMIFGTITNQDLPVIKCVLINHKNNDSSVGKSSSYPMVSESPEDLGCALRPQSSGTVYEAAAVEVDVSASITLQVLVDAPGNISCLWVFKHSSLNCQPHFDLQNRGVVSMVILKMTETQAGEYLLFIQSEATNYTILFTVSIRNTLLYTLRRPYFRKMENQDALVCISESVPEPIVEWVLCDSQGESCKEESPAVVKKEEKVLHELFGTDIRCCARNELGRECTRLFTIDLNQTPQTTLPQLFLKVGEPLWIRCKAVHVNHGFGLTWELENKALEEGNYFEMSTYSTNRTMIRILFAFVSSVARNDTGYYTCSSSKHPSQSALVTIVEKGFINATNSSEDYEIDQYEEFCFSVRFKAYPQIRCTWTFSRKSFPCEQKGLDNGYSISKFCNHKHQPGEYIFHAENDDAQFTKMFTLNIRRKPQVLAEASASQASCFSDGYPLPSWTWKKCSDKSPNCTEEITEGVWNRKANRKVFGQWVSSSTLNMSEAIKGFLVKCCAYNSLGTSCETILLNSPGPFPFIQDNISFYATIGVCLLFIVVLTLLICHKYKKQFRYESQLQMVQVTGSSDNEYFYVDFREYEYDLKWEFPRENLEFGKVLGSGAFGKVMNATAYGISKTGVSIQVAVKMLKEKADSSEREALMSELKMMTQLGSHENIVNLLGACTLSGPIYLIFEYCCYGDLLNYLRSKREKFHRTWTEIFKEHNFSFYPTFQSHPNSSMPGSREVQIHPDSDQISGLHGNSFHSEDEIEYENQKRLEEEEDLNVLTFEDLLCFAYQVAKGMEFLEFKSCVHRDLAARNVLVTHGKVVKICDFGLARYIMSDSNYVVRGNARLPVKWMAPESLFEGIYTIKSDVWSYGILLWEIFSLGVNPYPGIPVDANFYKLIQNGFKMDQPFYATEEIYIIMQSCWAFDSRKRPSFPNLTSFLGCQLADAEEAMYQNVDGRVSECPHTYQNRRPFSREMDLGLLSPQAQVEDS

[16] = target: Vascular endothelial growth factor receptor 3 (Homo sapiens) (UniProt P35916); settings: at 0.1 µM
[17] = target: Vascular endothelial growth factor receptor 3 (Homo sapiens) (UniProt P35916); settings: at 1 µM
[18] = target: Macrophage colony-stimulating factor 1 receptor (Homo sapiens) (UniProt P07333); settings: at 0.1 µM
[19] = target: Macrophage colony-stimulating factor 1 receptor (Homo sapiens) (UniProt P07333); settings: at 1 µM
[20] = target: Tyrosine-protein kinase Fyn (Homo sapiens) (UniProt P06241); settings: at 0.1 µM
Tyrosine-protein kinase Fyn (Homo sapiens), sequence (P06241 2-537 limits assumed): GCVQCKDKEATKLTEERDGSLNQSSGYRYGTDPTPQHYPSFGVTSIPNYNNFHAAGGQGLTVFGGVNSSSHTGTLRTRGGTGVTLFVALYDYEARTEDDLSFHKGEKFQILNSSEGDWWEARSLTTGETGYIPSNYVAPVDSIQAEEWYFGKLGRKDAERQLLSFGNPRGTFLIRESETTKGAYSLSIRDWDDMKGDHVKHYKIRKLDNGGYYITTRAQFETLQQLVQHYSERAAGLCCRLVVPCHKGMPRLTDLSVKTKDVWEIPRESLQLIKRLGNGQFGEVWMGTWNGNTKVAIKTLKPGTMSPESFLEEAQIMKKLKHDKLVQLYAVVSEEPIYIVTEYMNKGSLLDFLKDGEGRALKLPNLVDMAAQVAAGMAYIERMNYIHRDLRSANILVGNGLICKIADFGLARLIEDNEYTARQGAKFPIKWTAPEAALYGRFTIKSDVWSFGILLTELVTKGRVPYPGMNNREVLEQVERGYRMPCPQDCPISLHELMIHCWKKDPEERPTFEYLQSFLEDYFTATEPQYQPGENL

Vascular endothelial growth factor receptor 3 (Homo sapiens), sequence (P35916 whole entry): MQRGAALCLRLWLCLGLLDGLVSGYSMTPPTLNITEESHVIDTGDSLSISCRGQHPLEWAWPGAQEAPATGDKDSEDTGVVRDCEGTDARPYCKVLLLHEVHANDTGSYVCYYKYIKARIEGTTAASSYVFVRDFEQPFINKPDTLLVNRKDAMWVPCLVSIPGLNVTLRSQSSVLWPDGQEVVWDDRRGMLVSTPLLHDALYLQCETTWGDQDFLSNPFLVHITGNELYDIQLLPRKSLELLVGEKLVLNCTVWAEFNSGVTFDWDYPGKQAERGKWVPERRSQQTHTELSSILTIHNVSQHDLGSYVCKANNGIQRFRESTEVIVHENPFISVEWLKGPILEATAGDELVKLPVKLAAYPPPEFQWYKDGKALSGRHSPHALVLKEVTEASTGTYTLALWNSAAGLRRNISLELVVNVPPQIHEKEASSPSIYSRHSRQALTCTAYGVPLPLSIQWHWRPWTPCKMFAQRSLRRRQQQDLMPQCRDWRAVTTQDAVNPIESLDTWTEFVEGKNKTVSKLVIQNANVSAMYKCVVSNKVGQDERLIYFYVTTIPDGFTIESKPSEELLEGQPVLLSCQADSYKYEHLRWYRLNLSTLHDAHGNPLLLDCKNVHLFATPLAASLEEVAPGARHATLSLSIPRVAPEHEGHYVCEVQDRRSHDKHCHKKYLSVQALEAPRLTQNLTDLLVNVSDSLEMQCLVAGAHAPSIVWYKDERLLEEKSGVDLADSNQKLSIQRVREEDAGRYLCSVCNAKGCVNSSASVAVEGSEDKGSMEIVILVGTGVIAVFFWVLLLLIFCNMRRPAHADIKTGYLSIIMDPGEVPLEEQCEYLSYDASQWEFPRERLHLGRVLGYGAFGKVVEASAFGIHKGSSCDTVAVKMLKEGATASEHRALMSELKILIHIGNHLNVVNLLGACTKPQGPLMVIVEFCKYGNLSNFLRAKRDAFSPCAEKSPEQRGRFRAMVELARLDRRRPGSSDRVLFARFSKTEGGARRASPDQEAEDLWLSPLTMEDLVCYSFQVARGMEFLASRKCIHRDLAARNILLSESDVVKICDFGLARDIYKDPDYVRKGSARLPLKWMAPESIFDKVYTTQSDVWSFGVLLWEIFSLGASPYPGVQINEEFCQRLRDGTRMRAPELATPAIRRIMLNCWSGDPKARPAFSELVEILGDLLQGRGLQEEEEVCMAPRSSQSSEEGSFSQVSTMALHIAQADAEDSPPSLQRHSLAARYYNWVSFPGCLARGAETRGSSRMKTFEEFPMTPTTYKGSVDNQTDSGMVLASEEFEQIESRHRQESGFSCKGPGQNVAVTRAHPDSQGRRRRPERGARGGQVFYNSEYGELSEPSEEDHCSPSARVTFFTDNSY
Serine/threonine-protein kinase Nek6 (Homo sapiens), sequence (Q9HC98 whole entry): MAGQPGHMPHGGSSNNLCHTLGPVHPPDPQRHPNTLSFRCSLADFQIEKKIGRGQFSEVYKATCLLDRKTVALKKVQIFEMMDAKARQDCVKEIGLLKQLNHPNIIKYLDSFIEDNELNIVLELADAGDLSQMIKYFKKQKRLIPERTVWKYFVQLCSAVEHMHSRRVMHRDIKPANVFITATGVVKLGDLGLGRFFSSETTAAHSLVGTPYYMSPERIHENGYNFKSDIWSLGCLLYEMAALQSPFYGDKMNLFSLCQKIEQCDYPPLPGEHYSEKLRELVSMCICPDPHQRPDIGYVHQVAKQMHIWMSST
Serine/threonine-protein kinase PLK1 (Homo sapiens), sequence (P53350 whole entry): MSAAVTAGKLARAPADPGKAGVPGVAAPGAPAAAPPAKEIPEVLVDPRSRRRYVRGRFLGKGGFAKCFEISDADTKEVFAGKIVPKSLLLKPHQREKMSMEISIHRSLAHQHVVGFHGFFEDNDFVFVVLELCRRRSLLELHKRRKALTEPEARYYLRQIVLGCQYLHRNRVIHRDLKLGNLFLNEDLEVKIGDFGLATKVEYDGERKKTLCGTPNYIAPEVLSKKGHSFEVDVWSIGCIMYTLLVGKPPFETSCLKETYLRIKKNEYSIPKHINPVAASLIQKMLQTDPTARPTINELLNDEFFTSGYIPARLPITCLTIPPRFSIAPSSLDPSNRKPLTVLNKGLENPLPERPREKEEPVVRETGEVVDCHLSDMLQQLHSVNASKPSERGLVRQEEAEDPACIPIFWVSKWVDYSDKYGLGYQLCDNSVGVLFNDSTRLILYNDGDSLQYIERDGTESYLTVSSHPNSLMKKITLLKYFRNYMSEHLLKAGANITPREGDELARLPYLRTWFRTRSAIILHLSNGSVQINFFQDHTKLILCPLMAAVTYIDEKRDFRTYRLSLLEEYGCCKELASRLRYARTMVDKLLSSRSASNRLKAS
Macrophage colony-stimulating factor 1 receptor (Homo sapiens), sequence (P07333 whole entry): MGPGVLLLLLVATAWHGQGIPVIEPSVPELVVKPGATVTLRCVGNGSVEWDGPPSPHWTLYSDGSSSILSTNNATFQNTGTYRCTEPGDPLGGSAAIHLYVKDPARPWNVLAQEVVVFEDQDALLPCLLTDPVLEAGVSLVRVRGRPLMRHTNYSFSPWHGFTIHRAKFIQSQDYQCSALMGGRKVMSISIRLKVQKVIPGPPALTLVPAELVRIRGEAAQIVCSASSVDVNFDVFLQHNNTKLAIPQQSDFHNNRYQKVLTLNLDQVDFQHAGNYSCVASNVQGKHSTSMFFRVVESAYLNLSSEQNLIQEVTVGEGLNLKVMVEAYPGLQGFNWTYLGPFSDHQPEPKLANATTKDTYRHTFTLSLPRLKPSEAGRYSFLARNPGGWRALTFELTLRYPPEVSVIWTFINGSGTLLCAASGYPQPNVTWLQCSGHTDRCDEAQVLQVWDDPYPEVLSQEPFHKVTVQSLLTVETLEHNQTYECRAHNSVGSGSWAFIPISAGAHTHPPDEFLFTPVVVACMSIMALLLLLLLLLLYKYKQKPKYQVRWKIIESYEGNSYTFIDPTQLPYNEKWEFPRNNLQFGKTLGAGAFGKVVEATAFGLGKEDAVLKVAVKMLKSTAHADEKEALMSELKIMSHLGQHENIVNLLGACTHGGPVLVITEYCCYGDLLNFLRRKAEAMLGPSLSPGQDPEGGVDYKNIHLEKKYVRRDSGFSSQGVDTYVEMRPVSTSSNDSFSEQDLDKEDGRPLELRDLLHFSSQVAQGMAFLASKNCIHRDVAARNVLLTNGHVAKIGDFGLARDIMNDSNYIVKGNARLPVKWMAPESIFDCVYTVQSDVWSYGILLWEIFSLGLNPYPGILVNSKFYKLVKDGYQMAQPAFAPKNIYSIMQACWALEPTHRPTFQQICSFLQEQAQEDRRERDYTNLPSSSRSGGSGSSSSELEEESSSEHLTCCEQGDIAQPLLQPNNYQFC
Serine/threonine-protein kinase Nek7 (Homo sapiens), sequence (Q8TDX7 whole entry, looked up): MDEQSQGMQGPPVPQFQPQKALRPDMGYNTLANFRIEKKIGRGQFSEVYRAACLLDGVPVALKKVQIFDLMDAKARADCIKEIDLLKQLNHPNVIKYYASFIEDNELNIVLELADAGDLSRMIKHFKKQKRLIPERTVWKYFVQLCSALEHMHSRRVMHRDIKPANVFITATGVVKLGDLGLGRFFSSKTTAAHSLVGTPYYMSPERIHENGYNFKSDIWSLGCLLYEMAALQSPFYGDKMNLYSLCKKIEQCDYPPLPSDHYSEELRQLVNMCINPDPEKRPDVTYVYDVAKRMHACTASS

COc1cc2ncnc(Nc3ccc4c(cnn4Cc4ccccc4)c3)c2cc1OC
inhibition [1]: 4.31%
inhibition [2]: 1.6%
inhibition [3]: 0.76%
inhibition [4]: 2.52%
inhibition [5]: -2.69%
inhibition [6]: 9.32%
inhibition [7]: 3.49%
inhibition [8]: 0.26%
inhibition [9]: 6.18%
inhibition [10]: 6.67%
inhibition [11]: 8.26%
inhibition [12]: 3.61%
inhibition [13]: 3.2%
inhibition [14]: 10.4%
inhibition [15]: 2.33%
inhibition [16]: 4.91%
inhibition [17]: 15%
inhibition [18]: -1.86%
inhibition [19]: 3.16%
inhibition [20]: 7.78%

From ChEMBL document CHEMBL1961873, “Compounds: GSK PKIS; Assays: Nanosyn kinase panel” (2012)
